# PPARg SRC3 recr = PPARgamma agonists recruiting SRC-3 coactivator, primary screen, biochemical | Peroxisome proliferator-activated receptor gamma (Homo sapiens), P37231 | biochemical PPARgamma/SRC-3 coactivator recruitment assay | activation, % at 8 µM | hit rate 0.26% among 200,000 | AID 731, 2007; in the data active = activation above about 23%
# TR-FRET SRC-2 ct = TR-FRET signal artefacts, primary screen, artefact control for PPARgamma SRC-2 agonist project, biochemical. TR-FRET artefact counter-screen; stronger effect = higher value. AID 1049, 2008. TR-FRET ratio at 8 µM. hit rate 0.4% among 200,000; in the data active = TR-FRET ratio above about 2000
# PPARg SRC-1 ag = PPARgamma agonists recruiting SRC-1 coactivator, primary screen, biochemical; Peroxisome proliferator-activated receptor gamma (Homo sapiens), P37231; PPARgamma-SRC-1 coactivator recruitment biochemical assay; activation, % at 8 µM; hit rate 0.41% among 200,000; in the data active = activation above about 19%
# SRC1 TRFRET art = TR-FRET detection interference compounds, primary screen, artefact control for PPARgamma SRC-1 recruitment agonists, biochemical, TR-FRET emission ratio; TR-FRET detection artefact counter-screen; stronger effect = higher value; TR-FRET ratio at 8 µM; hit rate 0.34% among 99,000; in the data active = TR-FRET ratio above about 2300
# PPARg SRC-2 ag = agonists of PPARg-SRC-2 recruitment, primary screen, biochemical, HTS; AID 1032, 2008; activation, % at 8 µM; hit rate 0.34% among 200,000; Peroxisome proliferator-activated receptor gamma (Homo sapiens), P37231; PPARgamma LBD-SRC-2 recruitment
# SRC3 TRFRET art = TR-FRET detection interference compounds, artefact control for PPARgamma SRC-3 recruitment agonists, biochemical, TR-FRET ratio | hit rate 0.39% among 99,000 | TR-FRET artefact counter-screen, PPARgamma/SRC-3 format; stronger effect = higher value | TR-FRET ratio at 8 µM; in the data active = TR-FRET ratio above about 2000
# PPARg SRC2 ag = agonists of PPARgamma SRC-2 coactivator recruitment, confirmation, biochemical, HTS; biochemical SRC-2 recruitment by PPARgamma; shares compounds with PPARg SRC3 recr; hit rate 52% among 790; AID 1297, 2008; activation, % at 8 µM
# PPARg SRC1 ag = PPARgamma agonists recruiting SRC-1 coactivator, confirmation, biochemical; PPARgamma–SRC-1 coactivator recruitment biochemical assay; activation, % at 8 µM; shares compounds with PPARg SRC3 recr; hit rate 43% among 790; in the data active = activation above about 20%
# PPARg SRC3 conf = PPARgamma-driven SRC-3 coactivator recruitment agonists, confirmation, biochemical; shares compounds with PPARg SRC3 recr; biochemical PPARgamma-SRC-3 coactivator recruitment, agonist mode; activation, % at 8 µM; hit rate 29% among 790; in the data active = activation above about 24%
# Numbers stand for hits; – = inactive; · = no result shown. This is a sample that favours compounds with a hit; in the whole collection about 0.9% have one here. Rule as the data show it, unless noted: active = activation above about 22%; inactive = the rest.
SMILES,PPARg SRC3 recr,TR-FRET SRC-2 ct,PPARg SRC-1 ag,SRC1 TRFRET art,PPARg SRC-2 ag,SRC3 TRFRET art,PPARg SRC2 ag,PPARg SRC1 ag,PPARg SRC3 conf
COc1cc(NC(=O)c2cc3c(=O)n(C)c4ccccc4c3n2C)cc(OC)c1OC,28,–,22,·,–,·,–,–,–
CCCN(CCC)CCCNC(=O)c1cc2c(=O)[nH]c3ccccc3c2n1C,–,–,–,–,–,–,·,·,·
CC(=O)c1sc(NC(=O)c2ccco2)nc1-c1ccccc1,–,–,–,·,–,·,·,·,·
Cn1c(=O)cc(SCC(=O)N2CCN(c3ccccc3)CC2)c2ccccc21,40.4,2466,33.7,·,46.6,·,40.0,27.6,28.9
CCn1c(=O)cc(SCC(=O)N(C)Cc2ccccc2)c2ccccc21,34,2336,32,·,47,·,42,28,27
O=C(c1ccc(Nc2cccc(C(F)(F)F)c2)nc1)N1CCCC1,–,–,–,·,–,·,·,·,·
CCC(/C=C1\Sc2ccc(OC)cc2N1CCO)=C\c1sc2ccc(OC)cc2[n+]1CCO,–,–,23,–,–,–,–,–,–
O=C(O)C1=C[C@@H](c2csc3ccccc23)C[C@@H](OCc2ccc(CO)cc2)O1,–,–,–,–,–,–,·,·,·
COc1ccc([N+](=O)[O-])cc1N(CC(=O)N(C)C)S(C)(=O)=O,–,–,–,–,–,–,·,·,·
O=c1[nH]n(-c2ccccn2)c(=O)c2ccccc12,–,–,–,·,–,·,·,·,·
O=C(O)C1=C[C@H](c2csc3ccccc23)C[C@H](OCc2ccc(CO)cc2)O1,–,–,23.8,–,–,–,–,–,–
CCOc1ccc2[nH]c(=O)c(C(c3nnnn3C3CCCCC3)N3CCN(CC)CC3)cc2c1 (stereo not given),–,–,–,·,–,·,·,·,·
O=c1c(Cl)c(Cl)cnn1-c1ccccc1,–,–,–,–,–,–,·,·,·
CCc1cc2c(=O)n(-c3ccccc3)c(=S)[nH]c2s1,41,2026,27,·,37,·,31,25,–
CC1(C)CC(=O)C2=C(C1)OC1=C(C2)C(=O)CC(C)(C)C1,–,–,–,–,–,–,·,·,·
CN(C)C(=O)COC(=O)c1ccccc1Nc1ccc(SC(F)F)cc1,–,–,–,–,–,–,·,·,·
COc1cccc(C2=NOC(C(=O)NC3CCCCC3)C2)c1 (stereo not given),–,–,–,·,–,·,·,·,·
CCn1c(=O)cc(SCC(=O)N2CCN(Cc3ccc4c(c3)OCO4)CC2)c2ccccc21,42,2608,45,·,55,·,27,–,–
O=C(/C=C/c1ccc(S(=O)(=O)N2CCOCC2)cc1)NCc1ccccc1,–,–,–,–,–,–,·,·,·
O=c1[nH]c2cc(NCCO)c([N+](=O)[O-])cc2[nH]1,–,–,–,–,–,–,·,·,·
Cc1ccc(C(c2c(C)n(C)n(-c3ccccc3)c2=O)c2c(C)n(C)n(-c3ccccc3)c2=O)s1,–,–,–,–,–,–,·,·,·
CCOC(=O)Cc1csc(NC(=O)c2csc(C)c2)n1,–,–,–,·,–,·,·,·,·
O=c1oc2cc(O)ccc2c2ccccc12,60,2392,28,·,47,·,30,–,–
COC1Cc2ccccc2N(C(=O)N2CCN(CCO)CC2)c2ccccc21 (stereo not given),–,–,19,·,–,·,–,–,–
Cc1ccc2oc(-c3ccc(NC(=O)c4ccncc4)cc3O)nc2c1,–,–,–,–,–,–,·,·,·
SMILES,PPARg SRC3 recr,TR-FRET SRC-2 ct,PPARg SRC-1 ag,SRC1 TRFRET art,PPARg SRC-2 ag,SRC3 TRFRET art,PPARg SRC2 ag,PPARg SRC1 ag,PPARg SRC3 conf
Cc1nc2ncccn2c1-c1csc(Nc2ccc(N(C)C)cc2)n1,–,–,–,–,23.9,–,–,–,–
COc1ccc(C2=NN(C(=O)CSc3ncccn3)C(c3ccc(OC)cc3)C2)cc1 (stereo not given),–,–,–,–,–,–,·,·,·
Cc1ccc2nc(-c3cccnc3)cc(C(=O)Nc3ccc(F)cc3C)c2c1,–,–,–,–,–,–,·,·,·
CC(=O)c1cccc(NC(=O)COc2ccccc2C(=O)c2cc(C#N)c(=O)n(C3CCCCC3)c2)c1,–,–,–,–,–,–,·,·,·
CCOC(=O)c1nnn(-c2nonc2-n2cccc2)c1-c1cccc([N+](=O)[O-])c1,–,–,–,–,–,–,·,·,·
COc1cc2c(cc1OC)C1=NC(=O)CN1C(SCc1ccccc1C)=N2,–,–,–,·,26.6,·,28.0,–,–
Cn1c(C(=O)NCCCN2CCN(c3ccccc3F)CC2)cc2c(=O)n(C)c3ccccc3c21,–,–,–,·,–,·,·,·,·
CCOC(=O)c1sc(NC(=O)c2ccco2)nc1-c1ccccc1,31.8,–,26.4,·,–,·,31.7,–,–
CC(C)c1nc2sc3c(=O)[nH]c(=S)[nH]c3c2c2c1CCC2,–,2507,24,2489,33,2640,23,–,–
O=C1NC2(CCCC2)N=C1c1ccc(Cl)cc1,–,–,–,·,–,·,·,·,·
COc1ccc(OC)c(C2C(C(=O)c3cccs3)=C(O)C(=O)N2c2cc(C)on2)c1 (stereo not given),–,–,–,·,–,·,·,·,·
CCCCNC(=O)CSc1cc(=O)n(C)c2ccccc12,43,2320,33,·,41,·,31,20,–
CC(C)(C)C(=O)n1nc(-c2ccccc2)oc1=O,–,–,–,–,–,–,·,·,·
CCn1c(=O)cc(SCC(=O)N2CCN(C(=O)c3ccco3)CC2)c2ccccc21,62.9,2772,54.3,·,55.5,·,33.6,20.8,–
CCOC(=O)N1CCC(NC(=O)CSc2cc(=O)n(C)c3ccccc23)CC1,48,2545,47,·,49,·,40,26,25
O=C(CSc1ncnc2c1oc1ccccc12)OCc1ccccc1,42,2399,46,·,55,·,41,34,29
COc1c(C)cccc1C(=O)NC(=S)Nc1cccc2nsnc12,36,2472,39,2682,30,2881,90,71,60
Cc1cc2ccccc2n1CCNC(=O)Cc1ccccc1,–,–,–,·,–,·,·,·,·
O=C1CCCN1CCCNC(=S)Nc1ccc(Nc2ccccc2)cc1,–,–,23.8,–,–,–,–,–,–
CNC(=S)N1N=C(c2ccc(Br)cc2)CC1c1ccc(OC)cc1 (stereo not given),–,2412,22.9,2835,–,2788,36.9,29.9,–
Cn1c(=O)cc(SCC(=O)NCCCN2CCOCC2)c2ccc(Cl)cc21,83,2615,60,·,65,·,47,31,32
COc1cccc(CC2(CO)CCCN(Cc3ccc(CN4CCCCC4)s3)C2)c1 (stereo not given),–,–,–,–,–,–,·,·,·
CSc1cnn(-c2ccccc2)c(=O)c1SC,151.6,3988,105.8,·,120.8,·,98.7,68.1,67.5
O=S(=O)(Nc1nc2ccccc2nc1Cl)c1ccc(Br)cc1,–,–,–,–,–,–,·,·,·
